# Assay results taken from the antibiotic and cytotoxicity screens of Wong et al. (2023).
# The campaign covered roughly 39,000 compounds. About 500 (1.3%) were called active. The sample as a whole holds a higher share of actives than the screen did.
# Test system: S. aureus RN4220
# Assay: growth inhibition call (relative growth <= 0.2)
# Conditions: 50 µM
row,SMILES,growth inhibition call
1,O=C(O)[C@H]1/C(=C/CO)O[C@@H]2CC(=O)N21,inactive
2,C[C@@H]1CN([C@@H](C)CO)S(=O)(=O)c2ccc(C#Cc3ccncc3)cc2O[C@H]1CN(C)C(=O)C1CCOCC1,inactive
3,C=CC[C@@H](CC(=O)N(CCO)Cc1ccccc1)C(=O)NCCOC(=O)[C@@H](CC=C)CC(=O)OC(C)(C)C,inactive
4,COc1ccc(cc1)CN1CC[C@]2(CC1)CN([C@H](CO)c1[nH]c3cc(ccc3c12)OC)C(=O)Nc1ccc(cc1)F,inactive
5,CO[C@@H]1CN(C)C(=O)c2cc(NC(=O)CC(F)(F)F)ccc2OC[C@H](C)N(C(=O)C2CCOCC2)C[C@@H]1C,inactive
6,COc1ccc(NC(=O)N(C)C[C@@H]2OCCCC[C@H](C)Oc3ccc(NS(=O)(=O)c4ccc(Cl)cc4)cc3C(=O)N([C@H](C)CO)C[C@H]2C)cc1,inactive
7,CCCC#Cc1ccc2c(c1)O[C@@H](CN(C)S(=O)(=O)c1cccc(F)c1)[C@@H](C)CN([C@H](C)CO)S2(=O)=O,inactive
8,C[C@H](CO)N1C[C@H](C)[C@H](CN(C)C(=O)Nc2ccc3c(c2)OCO3)Oc2ncc(C#CC(C)(C)O)cc2C1=O,inactive
9,C[C@H]1CN([C@@H](C)CO)C(=O)c2cc(NC(=O)C3CC3)ccc2O[C@H]1CN(C)C(=O)Nc1ccc2c(c1)OCO2,inactive
10,C[C@H]1CN([C@@H](C)CO)S(=O)(=O)c2ccc(C#Cc3ccc(F)cc3)cc2O[C@@H]1CN(C)C(=O)CN(C)C,inactive
11,O=C(O)CCC(=O)N1CC(=O)Nc2ccccc21,inactive
12,C[C@@H]1CN([C@H](C)CO)C(=O)c2cc(NC(=O)Nc3ccc4c(c3)OCO4)ccc2O[C@@H](C)CCCCO[C@@H]1CN(C)C(=O)c1ccccc1,inactive
13,COC1C=COC2(C)Oc3c(C)c(O)c4c(O)c(c(C=NN5CCN(C6CCCC6)CC5)c(O)c4c3C2=O)NC(=O)C(C)=CC=CC(C)C(O)C(C)C(O)C(C)C(OC(C)=O)C1C (stereo not drawn),inactive
14,NCC1OC(OC2C(CO)OC(OC3C(O)C(N)CC(N)C3OC3OC(CO)C(O)C(O)C3N)C2O)C(N)C(O)C1O.O=S(=O)(O)O (stereo not drawn),active
15,COc1cccc2c1C(=O)c1c(O)c3c(c(O)c1C2=O)CC(O)(C(=O)CO)CC3OC1CC(N)C(O)C(C)O1 (stereo not drawn) [listing 1 of 2 here],inactive
16,CC(C)NC(=O)N(C)C[C@@H]1Oc2cc(C#Cc3ccc(F)cc3)ccc2S(=O)(=O)N([C@H](C)CO)C[C@H]1C,inactive
17,C[C@H](CO)N1C[C@H](C)[C@H](CN(C)S(=O)(=O)c2ccc(F)cc2)Oc2ncc(-c3ccncc3)cc2C1=O,inactive
18,COc1ccc(NC(=O)N2CCCCN3[C@H](COCCN(C)C)[C@H](c4ccc(C#Cc5ccccc5)cc4)[C@@H]3C2)cc1,active
19,CNC1CCC(c2ccc(Cl)c(Cl)c2)c2ccccc21.Cl (stereo not drawn),active
20,Cc1noc(C)c1S(=O)(=O)N(C)C[C@@H]1Oc2ccc(NC(=O)C3CC3)cc2CC(=O)N([C@@H](C)CO)C[C@@H]1C,inactive
21,C[C@H]1CN([C@@H](C)CO)C(=O)Cc2cc(NC(=O)CCC(F)(F)F)ccc2O[C@H]1CN(C)S(=O)(=O)c1cn(C)cn1,inactive

row,SMILES,growth inhibition call
1,COCC(=O)N1C[C@H](C)[C@H](OC)CN(C)C(=O)c2ccc(NC(=O)Nc3cccc(F)c3)cc2OC[C@H]1C,inactive
2,COc1ccc(S(=O)(=O)N(C)C[C@@H]2Oc3cc(C4=CCCC4)ccc3S(=O)(=O)N([C@@H](C)CO)C[C@@H]2C)cc1,inactive
3,CCCN(C)C[C@@H]1OCCCC[C@@H](C)Oc2ccc(NC(=O)Nc3ccc(C(F)(F)F)cc3)cc2C(=O)N([C@H](C)CO)C[C@H]1C,active
4,COc1cccc2c1C(=O)c1c(O)c3c(c(O)c1C2=O)CC(O)(C(=O)CO)CC3OC1CC(N)C(O)C(C)O1 (stereo not drawn) [listing 2 of 2 here],inactive
5,CCCC[P+](CCCC)(CCCC)Cc1ccc(NC(=O)[C@@H](Cc2ccc3ccccc3c2)N=C(NC2CCCCC2)NC2CCCCC2)cc1,active
6,C[C@H](CO)N1C[C@H](C)[C@@H](CN(C)S(C)(=O)=O)Oc2c(NC(=O)Nc3ccc(C(F)(F)F)cc3)cccc2C1=O,inactive
7,CCN1CCN(C(=O)NC(C(=O)NC2C(=O)N3C2SC(C)(C)C3C(=O)[O-])c2ccccc2)C(=O)C1=O.[Na+] (stereo not drawn),active
8,O=C1OCCN/C1=C/C(=O)c1ccccc1,inactive
9,CNC[C@@H]1OCCCC[C@@H](C)Oc2ccc(NC(=O)Nc3ccc(C(F)(F)F)cc3)cc2C(=O)N([C@@H](C)CO)C[C@@H]1C,inactive
10,CC(C)[C@@H](CS(=O)(=O)C(C)C)N1C(=O)[C@@](C)(CC(=O)O)C[C@H](c2cccc(Cl)c2)[C@H]1c1ccc(Cl)cc1,inactive
11,C[C@H]1CCCCO[C@@H](CN(C)C(=O)Nc2ccc(C(F)(F)F)cc2)[C@@H](C)CN([C@@H](C)CO)C(=O)c2cc(NC(=O)NC3CCCCC3)ccc2O1,inactive
12,C[C@@H]1CN([C@@H](C)CO)C(=O)Cc2cc(NC(=O)NC3CCCCC3)ccc2O[C@H]1CN(C)C(=O)Nc1ccc(C(F)(F)F)cc1,inactive
13,Cc1noc(C)c1S(=O)(=O)Nc1ccc2c(c1)C(=O)N([C@H](C)CO)C[C@H](C)[C@@H](CN(C)Cc1ccncc1)O2,inactive
14,C[C@H](CO)N1C[C@H](C)[C@@H](CN(C)S(=O)(=O)c2cn(C)cn2)Oc2ccc(NC(=O)CCCN(C)C)cc2C1=O,inactive
15,CC(C)NC(=O)N(C)C[C@@H]1Oc2ccc(NC(=O)Nc3ccc4c(c3)OCO4)cc2CC(=O)N([C@@H](C)CO)C[C@H]1C,inactive
16,C[C@H]1CN([C@@H](C)CO)C(=O)c2cc(Br)cnc2O[C@H]1CN(C)S(=O)(=O)c1ccccc1F,inactive
17,Cc1noc(C)c1NC(=O)Nc1cccc2c1O[C@H](CN(C)C(=O)Nc1ccc(C(F)(F)F)cc1)[C@H](C)CN([C@H](C)CO)C2=O,inactive
18,C=CC1=C(C(=O)O)N2C(=O)C(NC(=O)C(=NOCC(=O)O)c3csc(N)n3)C2SC1 (stereo not drawn),inactive
19,O=c1[nH]cccc1F,inactive
20,O=C(Nc1ccc(Cl)cc1)Nc1ccc(Cl)c(Cl)c1,active
21,Cc1noc(C)c1NC(=O)Nc1cccc2c1O[C@H](CN(C)Cc1ccc(C(=O)Nc3ccccc3N)cc1)[C@H](C)CN([C@@H](C)CO)C2=O,inactive

row,SMILES,growth inhibition call
1,NCCCCCNC(=O)[C@@H]1C[C@@H]2C(=O)N[C@@H](CCCCN)C(=O)N2[C@@H]1c1cccc(OCCO)c1,inactive
2,Cc1cn([C@@H]2C[C@H](O)[C@@H](CO)O2)c(=O)[nH]c1=O,inactive
3,COc1ccc2c3c(n(c2c1)C)[C@@H](CO)N(Cc1ccccc1)C[C@]13CCN(CC1)C(=O)c1ccccc1F,inactive
4,C[C@@H]1CN([C@@H](C)CO)C(=O)c2cccc(NC(=O)Nc3ccc(C(F)(F)F)cc3)c2O[C@H]1CN(C)C(=O)Nc1ccc(F)cc1,active
5,O=C(C[C@@H]1CC[C@@H]2[C@H](COC[C@@H](O)CN2C(=O)Nc2cccc(F)c2)O1)NCCCN1CCOCC1,inactive
6,COc1cc(C(=O)NS(=O)(=O)c2ccccc2C)ccc1Cc1cn(C)c2ccc(NC(=O)OC3CCCC3)cc12,active
7,CCOC(=O)[C@H]1C/C=C/C[C@H](C(=O)OCC)C(=O)O[C@H]2[C@@H](OC)O[C@H](CO)[C@@H](OC(=O)Nc3ccc(Br)cc3)[C@@H]2OC1=O,inactive
8,C[C@@H]1CN([C@@H](C)CO)C(=O)c2cc(NS(=O)(=O)c3cn(C)cn3)ccc2O[C@@H](C)CCCCO[C@@H]1CN(C)Cc1ccc(C(F)(F)F)cc1,inactive
9,Cc1noc(C)c1NC(=O)N(C)C[C@@H]1Oc2cc(Br)ccc2S(=O)(=O)N([C@@H](C)CO)C[C@H]1C,inactive
10,C=CCNC1=C2C[C@H](C)C[C@H](OC)[C@@H](O)[C@H](C)/C=C(\C)[C@H](OC(N)=O)[C@H](OC)/C=C/C=C(\C)C(=O)NC(=CC1=O)C2=O,inactive
11,Cc1noc(C)c1NC(=O)N(C)C[C@@H]1OCCCC[C@@H](C)Oc2ccc(NC(=O)CCC(F)(F)F)cc2C(=O)N([C@H](C)CO)C[C@@H]1C,inactive
12,C[C@H]1CC[C@@H]2N(C1)C[C@@H]1[C@H]([C@@H](O)[C@H](O)[C@]3(O)[C@H]1C[C@@]14O[C@]5(O)[C@@H](C[C@@H](O)[C@@H]31)[C@]4(C)CC[C@@H]5O)[C@]2(C)O,inactive
13,C[C@H](N)C(=O)NCC(=O)N[C@H]1CSSC[C@@H](C(=O)O)NC(=O)[C@H](CO)NC(=O)[C@H]([C@@H](C)O)NC(=O)[C@H](Cc2ccccc2)NC(=O)[C@H]([C@@H](C)O)NC(=O)[C@H](CCCCN)NC(=O)[C@H](Cc2c[nH]c3ccccc23)NC(=O)[C@H](Cc2ccccc2)NC(=O)[C@H](Cc2ccccc2)NC(=O)[C@H](CC(N)=O)NC(=O)[C@H](CCCCN)NC1=O,inactive
14,CO/N=C(\C(=O)N[C@@H]1C(=O)N2C(C(=O)O)=C(CSC(=O)c3ccco3)CS[C@H]12)c1csc(N)n1,active
15,C[C@H](CO)N1C[C@H](C)[C@H](CN(C)S(=O)(=O)c2ccccc2)OCCCC[C@H](C)Oc2ccc(NS(=O)(=O)c3cn(C)cn3)cc2C1=O,inactive
16,O=C(C[C@H]1CC[C@H]2[C@@H](COC[C@@H](O)CN2C(=O)c2ccncc2)O1)NC1CCC1,inactive
17,Cc1noc(C)c1NC(=O)N(C)C[C@H]1OCCCC[C@@H](C)Oc2ccc(NS(=O)(=O)c3ccc(Cl)cc3)cc2C(=O)N([C@@H](C)CO)C[C@@H]1C,inactive
18,COc1ccc2c(c1)n(CCN)c(=O)n2C(=O)[C@@H]1C[C@H](C)CC[C@H]1C(C)C,active
19,OC[C@H]1COc2ccccc2O1,inactive
20,CO[C@H]1/C=C\O[C@@]2(C)Oc3c(C)c(O)c4c(c3C2=O)[C@]2(C=C(NC(=O)/C(C)=C\C=C/[C@@H](C)[C@@H](O)[C@@H](C)[C@@H](O)[C@@H](C)[C@@H](OC(C)=O)[C@@H]1C)C4=O)OCC(=O)O2,active
21,COc1ccc(S(=O)(=O)N(C)C[C@@H]2Oc3c(NC(=O)C4CCOCC4)cccc3C(=O)N([C@H](C)CO)C[C@H]2C)cc1,inactive
